NR3A LBD binder: modulators (binders) of human NR3A ligand-binding domain. NR3A LBD differential scanning fluorimetry, Tm shift; 0% = protein alone, 100% = glycine-bound protein. Tm shift relative to glycine control, % at 25 µM. hit rate 2.5% among 340,000;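 active means melting temperature shift of at least 10% of the positive control shift, at one fixed dose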
ADAM17 inh: inhibitors of human ADAM17; recombinant ADAM17, EDANS/DABCYL FRET peptide cleavage; inhibition, % at 6.95 µM; hit rate 0.83% among 370,000; AID 720648;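 active means inhibition above the mean of compounds lying between control limits plus 3 SD, set per campaign, cut at about 8.5% in these data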;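 further: 0% = DMSO-only wells as the low control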
FAS-TE inh: inhibitors of human fatty acid synthase thioesterase domain; inhibition, % at 15 µM; hit rate 0.67% among 360,000; AID 602261; recombinant FAS-TE, OMFH fluorogenic substrate, fluorescence endpoint; P49327;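 active means compounds whose normalised, plate-corrected inhibition of enzyme fluorescence in the single-dose primary screen is 50% or more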;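 further: 0% = DMSO with enzyme and 100% = substrate without enzyme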
sPLA2-III inh: Inhibits HGIII-sPLA2 liposome hydrolysis, primary screen; Q9NZ20; QFRET BODIPY PC-A2 liposome hydrolysis, fluorescence; inhibition, % at 12.2 µM; hit rate 0.56% among 370,000;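 active means inhibition above mean plus 3 SD of compounds lying within the high and low control bounds, cut at about 19% in these data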;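 further: 0% = median of test compound wells and 100% = no enzyme DMSO wells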
ADAM10 inh: inhibits human ADAM10. recombinant ADAM10, EDANS/DABCYL FRET peptide cleavage, 3 h. inhibition, % at 7 µM. hit rate 0.62% among 370,000;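 active means inhibition above a per-campaign cutoff equal to the mean of compounds falling between control-based bounds plus 3 SD, cut at about 20% in these data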;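 further: 0% = DMSO wells while the 100% control is not disclosed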
sPLA2 confirm: human GIII-sPLA2 inhibition, confirmation; shares compounds with sPLA2-III inh; recombinant hGIII-sPLA2, BODIPY PC-A2 QFRET fluorescence; inhibition, % at 12.2 µM; hit rate 34% among 2,000; AID 743280;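 active means mean inhibition across triplicates above the hit cutoff set in the earlier primary screen, cut at about 19% in these data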;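 further: 0% = enzyme with DMSO and 100% = DMSO wells lacking enzyme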
BODIPY interf: optically interferes with 535nm fluorescence in sPLA2 counter-screen; shares compounds with sPLA2-III inh; BODIPY FL product fluorescence interference, QFRET; inhibition, % at 12.2 µM; hit rate 8.5% among 2,000; AID 743282;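 active means average inhibition above the solvent-only control mean plus 3 SD, cut at about 6% in these data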;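 further: 0% = DMSO with substrate plus product and 100% = DMSO with substrate alone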
BODIPY interf DR: 535nm optical interference dose response, HGIII-sPLA2 counter-screen. shares compounds with sPLA2-III inh. BODIPY FL product fluorescence interference, cell-free. IC50, µM. 240 tested, under 10 active;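 active means IC50 at or below 10 µM; inactive means IC50 above 10 µM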
* hit, by the source's call; . = no result shown. Compounds with a hit are over-represented: about 4.3% of the library has one in this group of screens.

SMILES	NR3A LBD binder	ADAM17 inh	FAS-TE inh	sPLA2-III inh	ADAM10 inh	sPLA2 confirm	BODIPY interf	others
O=C(COC(=O)C1CC(O)CN1S(=O)(=O)c1ccc(Cl)cc1)c1ccccc1Cl (configuration not stated)	-2	-2	-3	-23	-4	.	.
CC(=O)Nc1ccc(NC(=O)C(Cc2ccccc2)NC(=O)C2CCC(C)CC2)cc1 (configuration not stated)	-2	-6	10	25*	-3	10	-13
S=c1[nH]nc(-c2ccc(Cl)cc2)n1CCCN1CCOCC1	-1	-9	-7	20*	-12	6	-4
CN(C)S(=O)(=O)c1cccc(C(=O)Nc2ccc(N3CCOCC3)cc2)c1	-1	-3	-4	25*	-15	4	-2
COc1ccc(O)c(/C=N/NC(=S)Nc2cccc(S(=O)(=O)N(C)C)c2)c1	-6	-46	7	24*	-130	11	12*
O=S(=O)(O)c1nc2ccccc2n1Cc1ccccc1	-1	-6	-12	20*	-1	1	-3
O=C(NNC(=O)c1ccccc1O)c1ccc(Cl)c(S(=O)(=O)N2CCCCC2)c1	-8	3	8	20*	5	6	1
Cc1ccc(CN2CCCCC(NC(=O)Nc3cccc([N+](=O)[O-])c3)C2=O)cc1 (configuration not stated)	.	-3	.	-18	2	.	.
Cc1ccc(NC(=O)NC(=S)NC(=O)c2ccccc2)cc1	-2	-5	0	23*	0	-14	4
Cc1ccc(-c2csc(NC(=O)C3CCN(S(=O)(=O)c4cccs4)CC3)n2)cc1	1	6	2	0	8	.	.
CCN(CC)c1ccc(/C=N/NC(=S)NC)c(O)c1	0	-50	4	21*	-165	37*	2	BODIPY interf DR=>122
CC(C)(C)c1ccc(-c2nnc(SCc3cccc4ccccc34)n2Cc2ccco2)cc1	.	5	.	-1	14	.	.
Cc1ccc2c(c1)c1c3n2CCNC3CCC1 (configuration not stated)	0	-5	-4	27*	-12	32*	-4	BODIPY interf DR=>122
CCOC(=O)NC(=O)C(=CNc1ccccc1OC)C(=O)NC(=O)OCC	-1	-1	-6	21*	-3	8	-1
Nc1ccc(S(=O)(=O)Nc2ccc(Cl)nn2)cc1	2	-3	-6	22*	-8	2	-4
COc1ccc(-c2csc(NC(=S)NC(=O)c3ccco3)n2)cc1	0	-1	-7	2	3	.	.
N#CCC[C@H]1CC[C@]2(CCCN(S(=O)(=O)c3ccccc3)C2)O1	.	-3	.	20*	-20	1	-6
COc1ccc(O)c(/C=N/NC(=S)Nc2cccnc2)c1	-3	-74	-2	20*	-189	27*	5
CCCCC(=O)NC(c1ccccc1Cl)c1ccc2cccnc2c1O (configuration not stated)	-5	8	-5	28*	14	25*	-5
NC(=O)C1CCN(c2nc(-c3ccc(Br)cc3)cs2)CC1	3	-4	-2	23*	3	14	0
Cc1cc(-c2n[nH]c(=S)n2N=Cc2cccc(OCc3ccccc3)c2)n[nH]1	.	1	.	2	1	.	.
Nc1ccc2c(c1)C(=O)c1cc([N+](=O)[O-])ccc1-2	25*	-3	-3	29*	-4	8	4
c1ccc(-c2nccnc2-c2ccccc2)cc1	1	-7	-2	22*	-4	3	-4
O=C(NNC(=S)NC(=O)c1ccccc1[N+](=O)[O-])c1ccccc1O	-4	-4	-1	32*	-6	14	-2
Oc1ccc(Oc2ccccc2F)c2cccnc12	.	2	.	25*	9	26*	-2
COC(=O)c1ccc(N=NN2CCOCC2)cc1	-1	5	-8	4	14	.	.
CC(NC(=S)NC1CCCCC1)C(c1cccs1)N1CCOCC1 (configuration not stated)	0	-7	-1	24*	-3	19	-3

Assay outcomes (PubChem BioAssay)
